# Results filed as inconclusive are left out. Activity calls are given as the source filed them. Unless noted, no cut-off is given here; in the data, nearly all actives have AC50 up to about 30 µM.
# Experiments:
# [1] = viability loss in pontine glioma line – cell-based, SU-DIPG-IV, MIPE4.0, CellTiter-Glo, qHTS, dose response (AID 1347063); conditions: CellTiter-Glo ATP luminescence;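 note: compound exposure lasted 48 hours before the viability readout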
# [2] = growth inhibition of DIPG cells – cell-based, MIPE4.0 library, CellTiter-Glo luminescence, qHTS (AID 1347066); conditions: SU-DIPG-VI viability, CellTiter-Glo ATP luminescence;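 note: cells exposed to compound for 48 hours before readout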
# [3] = growth inhibition, single agent or in combination, cell-based, chromothripsis tumors, cisplatin or BGB combos (AID 1671449; in the data active = inhibition above about 80%;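 note: cells exposed for 96 hours; 0% = vehicle DMSO and 100% = killing by high DMSO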); conditions: LFS_MB_P medulloblastoma cells
# [4] = growth inhibition, single agent and combos, cell-based, chromothripsis tumors, cisplatin or BGB combos (AID 1671450; in the data active = inhibition above about 80%;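 note: cells exposed to compound for four days; 0% = vehicle DMSO and 100% = cell killing by high DMSO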); conditions: HDN33 neuroblastoma cells, stronger effect = higher value
# [5] = growth inhibition, single agents and combos, ICB984, cell-based, cisplatin or BGB combos, synergistic combos for chromothripsis tumors (AID 1671451; call rule not given here;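 note: cells exposed for 96 hours before readout; 0% = vehicle DMSO and 100% = killing by high DMSO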); conditions: ICB984 medulloblastoma cells, drug combinations, stronger effect = higher value
# [6] = growth inhibition, single agents and combos, LFS_MB_1R, cell-based, cisplatin or BGB combos, synergistic combos for chromothripsis tumors (AID 1671452; in the data active = inhibition above about 80%;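 note: cells exposed for 96 hours before readout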); conditions: LFS_MB_1R medulloblastoma cells, stronger effect = higher value
# [7] = growth inhibition, single agents and combos, HTB85, cell-based, BGB or cisplatin IC20 combos, synergistic combos for chromothripsis tumors (AID 1671453; in the data active = inhibition above about 80%;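 note: cells exposed for 96 hours before readout; 0% = vehicle DMSO and 100% = high DMSO killing control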); conditions: HTB85 osteosarcoma cells, drug combinations, stronger effect = higher value
# [8] = growth inhibition, MDA-MB-436, cell-based, BGB or cisplatin combos, synergistic combos for chromothripsis tumors (AID 1671458; call rule not given here;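 note: cells exposed for 96 hours; 0% = vehicle DMSO and 100% = killing by high DMSO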); conditions: MDA-MB-436 breast carcinoma growth inhibition, drug combinations, stronger effect = higher value
# [9] = BT084 cell growth, single and combined drugs, ICGC_MB145, cisplatin and BGB IC40 combos (AID 1671461; in the data active = inhibition above about 80%;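 note: cells exposed to drugs for 96 hours; 0% = vehicle DMSO and 100% = high DMSO full killing control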); conditions: BT084 medulloblastoma cells, drug combinations, stronger effect = higher value
# [10] = RCMB18 cell growth, single agent and combined, cisplatin and BGB IC40 combos (AID 1671462; in the data active = inhibition above about 80%;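 note: cells exposed to compound for four days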); conditions: RCMB18 medulloblastoma cells, stronger effect = higher value
# [11] = CRL1545 cell growth, single agent and combined, cisplatin and BGB IC20 combos (AID 1671464; in the data active = inhibition above about 80%;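 note: cells exposed to compound for 96 hours before readout; 0% = vehicle DMSO and 100% = high DMSO killing control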); conditions: CRL1545 osteosarcoma cells, stronger effect = higher value
# [12] = viability loss in pontine glioma line – cell-based, SU-DIPG-XIII, MIPE4.0, CellTiter-Glo, qHTS, dose response (AID 1347061; cut-off not given, nearly all actives have AC50 up to about 37 µM;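 note: cells exposed to compound for 48 hours before readout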); conditions: CellTiter-Glo ATP luminescence
# [13] = viability loss in pontine glioma line – cell-based, JHH-DIPG-1, MIPE4.0, CellTiter-Glo, qHTS, dose response (AID 1347062; cut-off not given, nearly all actives have AC50 up to about 27 µM); conditions: JHH-DIPG-1 viability, CellTiter-Glo ATP luminescence
# [14] = JHH-DIPG-1 glioma cell viability, MIPE5.0 library, CellTiter-Glo luminescence, qHTS (AID 1347067; cut-off not given, nearly all actives have AC50 up to about 26 µM;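 note: cells exposed to compound for 48 hours before readout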); conditions: JHH-DIPG-1 glioma viability, CellTiter-Glo ATP luminescence
# [15] = biological target: ATP-dependent translocase ABCB1 (Homo sapiens) (UniProt P08183); test: P-glycoprotein substrate transport blockade – cell-based (AID 377; in the data active = fluorescence slope change above about 50%); conditions: MDR1-expressing cells, fluorescent substrate accumulation slope; stronger effect = higher value; concentration not given here
# [16] = viability loss in pontine glioma line – cell-based, SU-DIPG-XVII, MIPE5.0, CellTiter-Glo, qHTS, dose response (AID 1347060; cut-off not given, nearly all actives have AC50 up to about 26 µM;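 for AC50: cells exposed to compound for 48 hours before viability readout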); conditions: CellTiter-Glo ATP luminescence
# [17] = growth inhibition of DIPG cells – cell-based, MIPE5.0 library, qHTS (AID 1347068; cut-off not given, nearly all actives have IC50 up to about 30 µM); conditions: SU-DIPG-XXV viability
# [18] = test system: Hepatitis C virus NS3 helicase; test: blockers of NS3h binding to ssDNA – biochemical, fluorescence polarization, LOPAC1280 library, primary screen (AID 687035; in the data active = inhibition above about 37%); conditions: Purified HCV NS3 helicase, Cy5-dT15 ssDNA binding fluorescence polarization; stronger effect = higher value; concentration not given here
# [19] = compounds altering Cy5-DNA-NS3h complex signal – biochemical, LOPAC1280, artefact control for HCV NS3 helicase inhibitor project (AID 687037; call rule not given here); conditions: Cy5-DNA-NS3h complex fluorescence interference counterscreen
# [20] = viability loss in pontine glioma line – cell-based, SU-DIPG-XIII, MIPE5.0, CellTiter-Glo, qHTS, dose response (AID 1347064; cut-off not given, nearly all actives have AC50 up to about 23 µM); conditions: CellTiter-Glo ATP luminescence
# [21] = measured here: combination with BGB IC40, at 0.05 µM
# [22] = measured here: with BGB IC20 combination, at 0.5 µM
# [23] = measured here: with cisplatin IC20 combination, at 0.5 µM
# [24] = measured here: combination with cisplatin, at 0.5 µM
# Sequence of ATP-dependent translocase ABCB1 (Homo sapiens) (P08183 whole entry, looked up): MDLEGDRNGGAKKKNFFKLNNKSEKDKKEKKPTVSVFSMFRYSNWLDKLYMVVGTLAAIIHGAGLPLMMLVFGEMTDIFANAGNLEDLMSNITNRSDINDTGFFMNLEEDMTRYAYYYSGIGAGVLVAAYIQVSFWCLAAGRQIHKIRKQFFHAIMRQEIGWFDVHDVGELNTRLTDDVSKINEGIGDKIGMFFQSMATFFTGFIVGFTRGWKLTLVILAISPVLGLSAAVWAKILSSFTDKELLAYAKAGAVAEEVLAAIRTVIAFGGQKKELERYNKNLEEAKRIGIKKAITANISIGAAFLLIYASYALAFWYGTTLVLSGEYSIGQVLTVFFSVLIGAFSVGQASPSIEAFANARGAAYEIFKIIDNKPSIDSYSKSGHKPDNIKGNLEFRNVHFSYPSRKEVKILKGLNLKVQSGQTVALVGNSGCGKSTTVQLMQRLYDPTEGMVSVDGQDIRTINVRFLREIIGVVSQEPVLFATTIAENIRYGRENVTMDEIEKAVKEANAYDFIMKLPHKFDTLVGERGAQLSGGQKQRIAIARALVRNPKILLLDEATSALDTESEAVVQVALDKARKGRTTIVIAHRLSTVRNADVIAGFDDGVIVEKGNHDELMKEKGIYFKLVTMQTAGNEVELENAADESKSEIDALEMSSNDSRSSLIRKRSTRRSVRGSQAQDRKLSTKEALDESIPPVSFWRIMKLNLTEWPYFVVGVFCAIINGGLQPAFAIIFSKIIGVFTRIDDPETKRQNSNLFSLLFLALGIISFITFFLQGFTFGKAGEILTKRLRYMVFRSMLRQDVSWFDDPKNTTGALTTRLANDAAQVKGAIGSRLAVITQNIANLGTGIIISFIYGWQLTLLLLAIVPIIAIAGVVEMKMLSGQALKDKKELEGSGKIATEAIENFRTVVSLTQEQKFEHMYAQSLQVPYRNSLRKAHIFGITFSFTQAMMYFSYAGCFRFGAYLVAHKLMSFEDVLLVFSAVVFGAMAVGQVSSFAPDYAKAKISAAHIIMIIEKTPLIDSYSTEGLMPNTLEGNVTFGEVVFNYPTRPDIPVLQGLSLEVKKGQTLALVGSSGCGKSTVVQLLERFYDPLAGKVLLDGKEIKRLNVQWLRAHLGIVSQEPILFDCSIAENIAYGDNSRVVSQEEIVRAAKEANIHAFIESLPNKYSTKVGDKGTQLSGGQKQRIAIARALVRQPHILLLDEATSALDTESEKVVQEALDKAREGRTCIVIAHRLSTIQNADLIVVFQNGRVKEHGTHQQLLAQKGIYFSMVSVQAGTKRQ
smiles,measurement,setting,value
O=c1c(O)c(-c2ccc(O)c(O)c2)oc2cc(O)ccc12,AC50,[1],18.7 µM (active)
same,AC50,[2],29.6 µM (active)
same,inhibition,"[3]; at 0.5 µM, stronger effect = higher value",-6.56% (inactive)
same,inhibition,"[3]; measured here: combination with BGB IC20, at 0.005 µM",-16.9%
same,inhibition,"[3]; measured here: combination with BGB IC40, at 0.005 µM",5.59%
same,inhibition,[3]; [21],5.54%
same,inhibition,"[3]; measured here: combination with cisplatin, at 0.5 µM, stronger effect = higher value",-17.1%
same,inhibition,"[3]; measured here: combination with cisplatin, at 5 µM, stronger effect = higher value",11%
same,inhibition,"[4]; BGB combo, at 5 µM",-4.9%
same,inhibition,[4]; at 0.5 µM,4.36% (inactive)
same,inhibition,"[4]; cisplatin combo, at 5 µM",3.02%
same,inhibition,[4]; [22],-4.05%
same,inhibition,[4]; [23],5.86%
same,inhibition,"[4]; single agent, at 5 µM",-1.94%
same,inhibition,"[5]; BGB IC20 combo, at 0.005 µM",-15.9%
same,inhibition,"[5]; BGB IC40 combo, at 0.005 µM",-16.9%
same,inhibition,"[5]; BGB IC40 combo, at 0.05 µM",-3.67%
same,inhibition,[5]; at 0.5 µM,-24.7% (inactive)
same,inhibition,"[5]; cisplatin combo, at 0.05 µM",-3.67%
same,inhibition,"[5]; cisplatin combo, at 0.5 µM",-43.4%
same,inhibition,"[5]; cisplatin combo, at 5 µM",-7.32%
same,inhibition,"[5]; measured here: 5 uM single agent, at 5 µM",-7.82%
same,inhibition,[6]; at 0.5 µM,-4.27% (inactive)
same,inhibition,[6]; [21],-15.9%
same,inhibition,[6]; [24],-18.5%
same,inhibition,"[6]; measured here: combination with cisplatin, at 5 µM",-12.6%
same,inhibition,[7]; at 0.5 µM,3.31% (inactive)
same,inhibition,"[7]; measured here: with BGB IC20, at 0.5 µM",-8.35%
same,inhibition,"[7]; measured here: with BGB IC20, at 5 µM",3.71%
same,inhibition,"[7]; measured here: with cisplatin IC20, at 0.5 µM",14.6%
same,inhibition,"[7]; measured here: with cisplatin IC20, at 5 µM",6.28%
same,inhibition,"[7]; single agent, at 5 µM",8.35%
same,inhibition,[8]; at 0.5 µM,-7.38% (inactive)
same,inhibition,"[8]; measured here: BGB combination, at 0.5 µM",5.2%
same,inhibition,"[8]; measured here: BGB combination, at 5 µM",-2.65%
same,inhibition,"[8]; measured here: cisplatin combination, at 0.5 µM",-24.9%
same,inhibition,"[8]; measured here: cisplatin combination, at 5 µM",5.5%
same,inhibition,[9]; at 0.5 µM,-4.39% (inactive)
same,inhibition,"[9]; cisplatin combination, at 0.5 µM",-0.071%
same,inhibition,"[9]; cisplatin combination, at 5 µM",-26.8%
same,inhibition,"[9]; measured here: BGB IC40 combination 0.05 uM, at 0.05 µM",5.57%
same,inhibition,"[9]; single agent, at 5 µM",-4.55%
same,inhibition,[10]; at 0.5 µM,-4.12% (inactive)
same,inhibition,"[10]; cisplatin combo, at 5 µM",18.3%
same,inhibition,"[10]; measured here: BGB IC40 combination, at 0.05 µM",21.3%
same,inhibition,[10]; [24],-7.15%
same,inhibition,"[10]; single agent, at 5 µM",-9.89%
same,inhibition,[11]; at 0.5 µM,-3.43% (inactive)
same,inhibition,[11]; [22],-7.45%
same,inhibition,[11]; [23],-1.43%
same,inhibition,"[11]; single agent, at 0.05 µM",31.3%
same,inhibition,"[11]; single agent, at 5 µM",6.36%
O=c1cc(-c2ccccc2)oc2cc(O)cc(O)c12,outcome,[12],inactive
same,outcome,[13],inactive
same,outcome,[1],inactive
same,outcome,[2],inactive
same,outcome,[14],inactive
CC[C@H]1OC(=O)[C@H](C)[C@@H](O[C@H]2C[C@@](C)(OC)[C@@H](O)[C@H](C)O2)[C@H](C)[C@@H](O[C@@H]2O[C@H](C)C[C@H](N(C)C)[C@H]2O)[C@](C)(O)C[C@@H](C)C(=O)[C@H](C)[C@@H](O)[C@]1(C)O,fluorescence slope change,[15],76.3% (active)
same,outcome,[16],inactive
same,outcome,[14],inactive
same,outcome,[17],inactive
COc1cc(/C=C/C(=O)O)ccc1O,outcome,[12],inactive
same,outcome,[13],inactive
same,outcome,[1],inactive
same,outcome,[2],inactive
O=C(/C=C/c1ccc(O)cc1)c1ccc(O)cc1O,inhibition,[18],0% (inactive)
same,fluorescence ratio (interference),[19],0.9 (inactive)
same,outcome,[16],inactive
NC[C@H]1O[C@H](O[C@H]2[C@H](O)[C@@H](O[C@H]3O[C@H](CO)[C@@H](O)[C@H](N)[C@H]3O)[C@H](N)C[C@@H]2N)[C@H](N)C[C@@H]1O,outcome,[16],inactive
same,outcome,[12],inactive
same,outcome,[13],inactive
same,outcome,[1],inactive
same,outcome,[20],inactive
same,outcome,[2],inactive
same,outcome,[14],inactive
same,outcome,[17],inactive
COc1ccc(-c2coc3cc(O)cc(O)c3c2=O)cc1,AC50,[16],26.3 µM (active)
same,outcome,[13],inactive
same,outcome,[2],inactive
OCC(O)C(O)C(O)CO (centres undefined),outcome,[12],inactive
same,outcome,[13],inactive
same,outcome,[1],inactive
same,outcome,[2],inactive
O=C1C[C@@H](c2ccc(O)cc2)Oc2cc(O)cc(O)c21,outcome,[16],inactive
same,outcome,[12],inactive
same,outcome,[13],inactive
same,outcome,[1],inactive
same,outcome,[2],inactive
same,outcome,[14],inactive
same,outcome,[17],inactive
Cc1cc(O)c2c(c1)C(=O)c1cc(O)cc(O)c1C2=O,inhibition,[18],0% (inactive)
same,fluorescence ratio (interference),[19],1 (inactive)
same,outcome,[12],inactive
same,outcome,[13],inactive
same,outcome,[20],inactive
same,outcome,[2],inactive
NC1(C(=O)O)CC1,inhibition,[18],-2% (inactive)
same,fluorescence ratio (interference),[19],1 (inactive)
COc1cc(S(C)=O)ccc1-c1nc2ncccc2[nH]1 (centres undefined),fluorescence slope change,[15],5% (inactive)
